Among all 310,000 compounds or so, about 14,000 (4.5%) showed an effect of 50% or more. The effect is printed as a negative number. Many of the other results were omitted from the sample, so strong results are more common in it than they were.
Biological target: human ether-à-go-go-related gene (hERG) potassium channel (human, UniProt Q12809)
Test: primary screen, population patch clamp on CHO cells stably expressing hERG; higher = less effect of the substance
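Also: peak tail current of the secondary pulse compared with the same well before compound.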

human ether-à-go-go-related gene (hERG) potassium channel, sequence (Q12809 whole entry, looked up): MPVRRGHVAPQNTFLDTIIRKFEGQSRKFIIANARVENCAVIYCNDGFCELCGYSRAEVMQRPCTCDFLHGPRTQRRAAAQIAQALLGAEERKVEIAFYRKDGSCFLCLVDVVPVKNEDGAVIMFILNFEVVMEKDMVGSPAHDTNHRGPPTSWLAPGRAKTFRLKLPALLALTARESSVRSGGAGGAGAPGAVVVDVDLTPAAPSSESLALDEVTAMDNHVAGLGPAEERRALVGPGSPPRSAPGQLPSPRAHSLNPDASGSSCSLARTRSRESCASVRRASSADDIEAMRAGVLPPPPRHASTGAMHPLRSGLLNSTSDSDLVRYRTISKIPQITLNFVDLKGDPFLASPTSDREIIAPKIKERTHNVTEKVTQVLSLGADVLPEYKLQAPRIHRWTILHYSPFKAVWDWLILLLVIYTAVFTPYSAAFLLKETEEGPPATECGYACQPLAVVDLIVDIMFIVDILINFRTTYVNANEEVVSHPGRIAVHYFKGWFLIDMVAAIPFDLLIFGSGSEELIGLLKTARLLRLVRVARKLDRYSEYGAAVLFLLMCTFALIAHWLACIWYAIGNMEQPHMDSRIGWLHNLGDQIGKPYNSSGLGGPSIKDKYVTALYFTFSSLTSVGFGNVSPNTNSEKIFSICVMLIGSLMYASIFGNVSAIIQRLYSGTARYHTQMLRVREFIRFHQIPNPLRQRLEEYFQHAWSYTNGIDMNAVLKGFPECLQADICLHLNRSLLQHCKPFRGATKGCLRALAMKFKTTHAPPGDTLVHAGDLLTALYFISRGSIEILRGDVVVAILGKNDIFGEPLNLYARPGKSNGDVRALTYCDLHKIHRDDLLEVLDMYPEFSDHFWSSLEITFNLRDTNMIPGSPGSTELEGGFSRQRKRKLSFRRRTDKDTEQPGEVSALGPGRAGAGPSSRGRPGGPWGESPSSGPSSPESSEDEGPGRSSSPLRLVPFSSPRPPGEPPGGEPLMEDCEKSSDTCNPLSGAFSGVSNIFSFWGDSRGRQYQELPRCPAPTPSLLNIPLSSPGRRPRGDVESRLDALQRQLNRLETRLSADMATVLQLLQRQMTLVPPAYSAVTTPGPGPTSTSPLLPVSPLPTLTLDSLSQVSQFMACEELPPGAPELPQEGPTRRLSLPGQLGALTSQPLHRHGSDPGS

| SMILES | hERG current change (%, negative = inhibition) at 10uM |
| --- | --- |
| CCOCCCNCc1ccc(OCc2ccccc2Cl)cc1 | -46.9% |
| Cc1cccc(C)c1NC(=O)C(NC=O)c1ccccc1 (stereo not drawn) | -64.1% |
| Br.COC(=O)CN1C(C)=Nc2ccc(Br)cc2C1c1ccccc1 (stereo not drawn) | -49.1% |
| O=C(O)c1ccc(NS(=O)(=O)c2ccc(N3CCCC3)c([N+](=O)[O-])c2)cc1 | 11.3% |
| COc1cc(C(=O)NCCCNc2ccc([N+](=O)[O-])cc2)cc(OC)c1OC | -57.6% |
| CN(Cc1ccccc1)C(=O)COC(=O)c1ccccc1Nc1ccccc1 | 13% |
| O=C(CCCOc1ccc(Cl)cc1)Nc1cccc(C(=O)O)c1 | 13% |
| COc1cc2c(c(OC)c1OC)-c1c(cc3c(c1OC)OCO3)C[C@H](C)[C@@](C)(O)C2 | 28.4% |
| O=C(CN1CCC(O)(c2ccc(F)cc2)CC1)NCc1ccc(F)cc1 | -34.2% |
| COc1ccc(NC(=O)c2cc([N+](=O)[O-])ccc2N2CCN(C)CC2)cc1 | -43.4% |
| CCOc1ccc(C(=O)N2CCN(CCc3ccccc3)CC2)cc1OCC | -78.8% |
| O=C(/C=C\c1ccco1)Nc1ccc(N2CCN(C(=O)c3ccccc3)CC2)cc1 | -55.7% |
| CCOC(=O)N1CCC(n2c(SCC(=O)Nc3ccccc3OC)nc3ccccc3c2=O)CC1 | -66.4% |
| CCOC(=O)c1ccc(S(=O)(=O)NCCN(CC)CC)cc1.Cl | 11.4% |
| O=C(c1ccccc1)c1cc(-c2ccccn2)c(N2CCOCC2)s1 | -29.4% |
| Cc1cc2cc(CCNC(=O)c3ccc(S(=O)(=O)N4CCOCC4)cc3)c(=O)[nH]c2cc1C | 6.3% |
| O=C(CN1CCSCC1)N/N=C/c1ccc(F)cc1F | -6.43% |
| CCCCCCN1C=CC=C/C1=C\C=C(C#N)C#N | -71.1% |
| COc1cccc(/C=N/NC(=O)CN(C2=NS(=O)(=O)c3ccccc32)c2ccccc2)c1 | 0.919% |
| CC(C)Oc1cccc(NC(=O)c2cnccc2C(F)(F)F)c1 | -0.311% |
| Cc1ccccc1OCC(O)CN1CCN(C)CC1.Cl (stereo not drawn) | -0.704% |
| COc1ccc(-c2c(C#Cc3ccsc3)c3ccccc3n2C)cc1 | -6.31% |
| CCC(=O)Nc1nc2ccccc2n1CCN1CCOCC1 | 16.2% |
| O=S(=O)(c1ccc(N2CCN(Cc3ccc4c(c3)OCO4)CC2)nc1)N1CCOCC1 | -32.1% |
| O=C(NCCCc1ccncc1)C1CCC(=O)N(Cc2cccc(F)c2)C1 (stereo not drawn) | -14.5% |
| CC(NC(=O)c1cc(S(=O)(=O)N2CCOCC2)ccc1F)c1ccc(-n2ccnc2)cc1 (stereo not drawn) | -72.2% |
| CC(C)c1cc(CNC(=O)CC2C(=O)NCCN2CC2CCCCC2)on1 (stereo not drawn) | 11.2% |

| SMILES | hERG current change (%, negative = inhibition) at 10uM |
| --- | --- |
| Cc1ccc(-c2cc(C(=O)N3CCOCC3)c3ccccc3n2)cc1 | -3.91% |
| O=C(CSc1ccc2ccccc2c1)NC1CCCc2ccccc21 (stereo not drawn) | 8.2% |
| CCc1cc2c(SCC(=O)NCC3CCCO3)ncnc2s1 (stereo not drawn) | -1.05% |
| CCOc1ccccc1C(=O)N1CCC(n2nnc3cc(C)ccc32)CC1 | -47.4% |
| Cc1ccc(C(=O)c2cn[nH]c2-c2ccccc2O)cc1 | 14.4% |
| CC1(c2ccc(OC(F)F)cc2)NC(=O)N(CC(=O)Nc2ccc(OC(F)F)cc2)C1=O (stereo not drawn) | -94.9% |
| CC1CN(C2=Nc3cccc4cccc2c34)CC(C)O1 (stereo not drawn) | -47.6% |
| COc1ccc(CN(Cc2cccnc2)C(=S)NCCc2ccccc2)cc1OC.O=C(O)C(=O)O | -50.5% |
| O=C(c1cc(-c2ccc(Cl)c(Cl)c2)on1)N1CCOCC1 | -14.1% |
| CCc1ccc(C(=O)COC(=O)CNC(=O)CNC(=O)Cc2ccccc2)cc1 | 9.36% |
| Cc1ccc(NC(=O)COc2ccc(-n3ccnc3)cc2)cc1Cl | -33.6% |
| CCN(C(=O)COC(=O)c1[nH]c(C)c(C(C)=O)c1C)C1CCS(=O)(=O)C1 (stereo not drawn) | -8.32% |
| CC(C)CC(NS(=O)(=O)OCC(Cl)(Cl)Cl)c1ccccc1 (stereo not drawn) | 1.57% |
| Cc1cc(C(=O)N2CCN(c3ccc([N+](=O)[O-])cc3)CC2)co1 | -75.5% |
| COc1ccc(NC(=O)CCNS(=O)(=O)c2ccc3c(c2)c(=O)n(C)c(=O)n3C)cc1 | -2.03% |
| Clc1c2c(nc3ccccc13)CCC2 | 16.4% |
| Cc1ccccc1N1CCN(C2CCCN(C(=O)c3cc[n+]([O-])cc3)C2)CC1 (stereo not drawn) | 9.87% |
| O=C(Nn1cc(C(=O)N2CCN(c3ccccc3F)CC2)c2ccccc2c1=O)c1cnccn1 | 2.84% |
| COc1ccc(CNC(=O)CCn2c(=O)c3cccn3c3ccc(F)cc32)cc1 | -7.82% |
| CCc1cccc2c(C(=O)COC(=O)c3cnc(C)cn3)c[nH]c12 | 2.87% |
| CCN1CCN(Cc2nc3ccc([N+](=O)[O-])cc3c(=O)n2-c2ccc(OC)cc2OC)CC1 | -52% |
| COP(=O)(OC)/C(C=O)=N/Nc1ccc([N+](=O)[O-])cc1 | -36.3% |
| CCOC(=O)Cc1csc(NC(=O)CCNS(=O)(=O)c2ccc3c(c2)CCC(=O)N3)n1 | 9.62% |
| Cn1c(=O)cc(SCC(=O)N2CCN(C(=O)c3ccco3)CC2)c2ccccc21 | -27.4% |
| CC1=NCCc2c1[nH]c1ccccc21 | -22.7% |
| N=c1c(S(=O)(=O)c2ccccc2)cc2c(=O)n3ccccc3nc2n1Cc1ccco1 | -18.9% |
| Cc1cc(C)nc(/N=C(\N)Nc2cccc([N+](=O)[O-])c2)n1 | -28.7% |
